Experimental data taken from ChEMBL document CHEMBL1961873, “Compounds: GSK PKIS; Assays: Nanosyn kinase panel” (2012).

Legend:
[1] = target: Mitogen-activated protein kinase 3 (Homo sapiens) (UniProt P27361); settings: at 1 µM;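 note: values are mean percent inhibition of MAPK3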
[2] = target: SRSF protein kinase 3 (Homo sapiens) (UniProt Q9UPE1); settings: at 0.1 µM
[3] = target: SRSF protein kinase 3 (Homo sapiens) (UniProt Q9UPE1); settings: at 1 µM
[4] = target: Mitogen-activated protein kinase 14 (Homo sapiens) (UniProt Q16539); settings: at 0.1 µM
[5] = target: Mitogen-activated protein kinase 14 (Homo sapiens) (UniProt Q16539); settings: at 1 µM
[6] = target: Mitogen-activated protein kinase 11 (Homo sapiens) (UniProt Q15759); settings: at 0.1 µM
[7] = target: Mitogen-activated protein kinase 11 (Homo sapiens) (UniProt Q15759); settings: at 1 µM
[8] = target: T1, Mitogen-activated protein kinase 13 (Homo sapiens) (UniProt O15264); settings: at 0.1 µM
T1 sequence (whole entry): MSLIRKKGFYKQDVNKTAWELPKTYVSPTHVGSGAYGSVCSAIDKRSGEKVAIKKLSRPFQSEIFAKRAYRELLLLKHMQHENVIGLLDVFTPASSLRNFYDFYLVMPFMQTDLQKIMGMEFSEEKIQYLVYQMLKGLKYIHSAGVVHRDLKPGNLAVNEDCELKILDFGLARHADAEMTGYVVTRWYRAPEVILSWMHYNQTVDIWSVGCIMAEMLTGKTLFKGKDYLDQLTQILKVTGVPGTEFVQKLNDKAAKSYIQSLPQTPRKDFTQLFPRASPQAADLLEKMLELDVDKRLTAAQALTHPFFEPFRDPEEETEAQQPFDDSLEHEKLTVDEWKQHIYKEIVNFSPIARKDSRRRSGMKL

[9] = target: T1, Mitogen-activated protein kinase 13 (Homo sapiens); settings: at 1 µM
[10] = target: T2, Mitogen-activated protein kinase 12 (Homo sapiens) (UniProt P53778); settings: at 0.1 µM
T2 sequence (whole entry): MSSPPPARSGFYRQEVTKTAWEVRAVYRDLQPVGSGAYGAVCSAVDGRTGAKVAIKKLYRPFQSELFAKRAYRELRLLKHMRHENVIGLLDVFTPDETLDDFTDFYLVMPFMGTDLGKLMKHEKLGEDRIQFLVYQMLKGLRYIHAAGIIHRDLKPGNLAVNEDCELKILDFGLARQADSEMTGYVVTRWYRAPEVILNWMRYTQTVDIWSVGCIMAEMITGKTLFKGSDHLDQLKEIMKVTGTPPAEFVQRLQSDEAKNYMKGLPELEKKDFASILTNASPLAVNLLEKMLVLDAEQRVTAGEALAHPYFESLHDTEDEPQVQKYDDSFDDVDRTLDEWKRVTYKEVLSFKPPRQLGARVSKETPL

Chain of Mitogen-activated protein kinase 3 (Homo sapiens) (P27361 whole entry): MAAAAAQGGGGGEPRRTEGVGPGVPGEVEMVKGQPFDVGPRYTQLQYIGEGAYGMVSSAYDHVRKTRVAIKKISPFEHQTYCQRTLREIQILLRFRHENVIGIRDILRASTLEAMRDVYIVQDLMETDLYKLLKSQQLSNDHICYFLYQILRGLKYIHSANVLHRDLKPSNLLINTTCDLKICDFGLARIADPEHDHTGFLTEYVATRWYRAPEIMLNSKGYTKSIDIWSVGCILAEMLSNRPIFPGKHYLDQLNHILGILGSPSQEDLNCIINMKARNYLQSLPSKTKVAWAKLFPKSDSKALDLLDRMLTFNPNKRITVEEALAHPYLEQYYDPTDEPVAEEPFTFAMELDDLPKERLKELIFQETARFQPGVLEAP
Chain of Mitogen-activated protein kinase 14 (Homo sapiens) (Q16539 whole entry): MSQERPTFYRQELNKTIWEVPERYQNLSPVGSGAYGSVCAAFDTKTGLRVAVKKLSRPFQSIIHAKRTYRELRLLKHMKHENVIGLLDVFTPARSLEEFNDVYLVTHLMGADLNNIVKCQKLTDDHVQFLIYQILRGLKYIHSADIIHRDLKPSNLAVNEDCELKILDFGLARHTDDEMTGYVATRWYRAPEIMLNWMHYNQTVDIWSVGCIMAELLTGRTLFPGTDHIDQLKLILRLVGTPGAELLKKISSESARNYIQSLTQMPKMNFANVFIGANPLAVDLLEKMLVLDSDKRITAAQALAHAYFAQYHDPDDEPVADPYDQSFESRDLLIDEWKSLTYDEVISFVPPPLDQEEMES
Chain of SRSF protein kinase 3 (Homo sapiens) (Q9UPE1 whole entry): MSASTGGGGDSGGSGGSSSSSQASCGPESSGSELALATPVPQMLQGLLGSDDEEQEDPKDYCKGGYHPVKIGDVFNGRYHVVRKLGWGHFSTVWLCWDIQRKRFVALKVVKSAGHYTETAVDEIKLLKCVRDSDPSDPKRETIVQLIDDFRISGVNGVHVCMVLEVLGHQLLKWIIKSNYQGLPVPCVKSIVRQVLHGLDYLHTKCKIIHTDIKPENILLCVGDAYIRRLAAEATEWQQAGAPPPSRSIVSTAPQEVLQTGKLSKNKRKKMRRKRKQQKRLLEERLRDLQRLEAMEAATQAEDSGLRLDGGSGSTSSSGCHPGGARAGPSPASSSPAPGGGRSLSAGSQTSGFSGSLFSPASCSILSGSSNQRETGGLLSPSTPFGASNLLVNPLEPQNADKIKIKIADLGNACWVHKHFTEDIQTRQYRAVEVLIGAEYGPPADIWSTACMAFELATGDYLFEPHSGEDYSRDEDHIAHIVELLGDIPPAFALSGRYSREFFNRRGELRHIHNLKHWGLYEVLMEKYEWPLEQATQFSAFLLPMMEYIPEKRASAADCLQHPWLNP
Chain of Mitogen-activated protein kinase 11 (Homo sapiens) (Q15759 whole entry): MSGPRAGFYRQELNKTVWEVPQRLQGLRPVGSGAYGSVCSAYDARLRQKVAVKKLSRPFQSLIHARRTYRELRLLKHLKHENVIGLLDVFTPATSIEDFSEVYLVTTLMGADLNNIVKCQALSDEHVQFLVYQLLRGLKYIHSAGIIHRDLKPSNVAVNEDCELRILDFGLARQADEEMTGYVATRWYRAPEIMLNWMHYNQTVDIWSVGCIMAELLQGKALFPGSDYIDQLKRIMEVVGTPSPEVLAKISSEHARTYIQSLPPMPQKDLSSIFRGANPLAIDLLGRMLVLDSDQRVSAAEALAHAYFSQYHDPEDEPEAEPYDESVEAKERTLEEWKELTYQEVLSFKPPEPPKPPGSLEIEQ

| SMILES | inhibition [1] [%] | inhibition [2] [%] | inhibition [3] [%] | inhibition [4] [%] | inhibition [5] [%] | inhibition [6] [%] | inhibition [7] [%] | inhibition [8] [%] | inhibition [9] [%] | inhibition [10] [%] |
| --- | --- | --- | --- | --- | --- | --- | --- | --- | --- | --- |
| Fc1ccc(-c2ncn(C3CCNCC3)c2-c2ccnc(Oc3ccc(F)c(F)c3)n2)cc1 | 6.51 | -3.83 | -1.43 |  |  |  |  |  |  |  |
| CCN(CC)Cc1ccc(Nc2nccc(-c3cnn4ncccc34)n2)cc1 | 7.61 | -1.94 | -0.22 | 6.95 | 13.1 | 3.23 | 4.99 | 4.71 | 9.25 | 3.65 |
| NC(=O)Cc1ccccc1Oc1nccc(-c2c(-c3ccc(F)cc3)ncn2C2CCNCC2)n1 | 2.24 | -0.6 | 0.09 |  |  |  |  |  |  |  |
| Fc1ccc(-c2ncn(C3CCNCC3)c2-c2ccnc(Oc3ccc4c(c3)OCO4)n2)cc1 | 10.1 | 1.72 | 6.43 |  |  |  |  |  |  |  |
| Cc1nnc(-c2ccc(C)c(-c3ccc(C(=O)NCc4ccc(Cl)cc4)cc3)c2)o1 | 3.65 | -1.7 | -0.7 | 9.97 | 54.2 | 6.73 | 27.7 | 1.96 | 3.99 | 1.42 |
| Fc1ccc(-c2c(-c3ccncc3)nc3n2CCS3)cc1 | 2.25 | -1.16 | 1.49 | 1.13 | 10.9 | 1.9 | 0.65 | 3.54 | 2.65 | 3.9 |
| Fc1ccc(-c2ncn(C3CCNCC3)c2-c2ccnc(Oc3ccc(Oc4ccccc4)cc3)n2)cc1 | 5.57 | 4.51 | -0.81 |  |  |  |  |  |  |  |
| CCc1cccc(CC)c1/C=C/c1cncc(C(=O)NC)c1 | 1.29 | 1.81 | 0.49 | 3.92 | 8.94 | 4.41 | 4.99 | -0.46 | 4.25 | -2.91 |
| C[C@@H](Oc1cc(-n2cnc3ccc(OCC4CCN(C)CC4)cc32)sc1C(N)=O)c1ccccc1Cl | 7.74 | 0.89 | 0.11 | 5.8 | 6.58 | 3.71 | 5.93 | 5.74 | 6.23 | 3.48 |
| O=C(Nc1n[nH]c2cc(-c3ccccc3)ccc12)C1CC1 | 4.97 | -0.47 | -0.2 | 4.83 | 11.2 | 4.66 | 6.34 | 3.31 | 5.86 | 6.09 |
| Fc1ccc(-c2ncn(CCCN3CCOCC3)c2-c2ccncc2)cc1 | 1.77 | -0.25 | -0.76 | 7.39 | 48 | 3.21 | 8.94 | 0.12 | -0.39 | 0.95 |
| CS(=O)(=O)CCNCc1ccc(-c2ccc3ncnc(Nc4ccc(OCc5ccccc5)c(Br)c4)c3c2)o1 | 4.46 | -5.29 | -0.77 | 6.51 | 5.46 | 3.98 | 5.45 | 4.88 | 3.53 | 3.43 |
| COc1cc(Nc2ncc3c(C)nc(-c4cccc(Oc5ccccc5)c4)n3n2)cc(OC)c1OC | 5.07 | 0.17 | 1.56 | 0.66 | 4.12 | 0.51 | 4.42 | 0.98 | 2.5 | 0.18 |
| CCc1ccc(Oc2nccc(-c3c(-c4ccc(F)cc4)ncn3C3CCNCC3)n2)cc1 | 8.24 | 3.09 | 0.07 |  |  |  |  |  |  |  |
| Nc1nccc(-c2c(-c3ccc(F)cc3)ncn2C2CCC(O)CC2)n1 (stereo unspecified) | 0 | 1.14 | 0.84 | 70.8 | 92.5 | 14.9 | 62.2 | 0.18 | -2.89 | -3.41 |
| COc1ccc2cc(-c3c(-c4ccncc4)nc(-c4ccc(S(C)(=O)=O)cc4C)n3C)ccc2c1 | 2.57 | -1.96 | -4.7 | 14.2 | 17.3 | 2.54 | 11 | 2.15 | 5.04 | 3.44 |
| COc1cc(Nc2ncc3c(C)nc(-c4cccc(C(F)(F)F)c4)n3n2)cc(OC)c1OC | 7.25 | -0.69 | 3.15 | 1.25 | 6.99 | 3.99 | 8.89 | -0.83 | 1.78 | 0.21 |
| O=C(Nc1n[nH]c2cc(-c3cc(F)ccc3F)ccc12)C1CC1 | 0.63 | -2.33 | -2.21 | 1.76 | 8.79 | 3.95 | 7.57 | -0.68 | 4.17 | 0.34 |

| SMILES | inhibition [1] [%] | inhibition [2] [%] | inhibition [3] [%] | inhibition [4] [%] | inhibition [5] [%] | inhibition [6] [%] | inhibition [7] [%] | inhibition [8] [%] | inhibition [9] [%] | inhibition [10] [%] |
| --- | --- | --- | --- | --- | --- | --- | --- | --- | --- | --- |
| NC(=O)c1ccc(Oc2nccc(-c3c(-c4ccc(F)cc4)ncn3C3CCNCC3)n2)cc1 | 5.38 | 1.1 | -0.11 |  |  |  |  |  |  |  |
| CN(C)CCCNc1nccc(-c2c(-c3ccc(F)cc3)nn3cc(C(F)(F)F)ccc23)n1 | 2.96 | 2.1 | 6.95 | 17.8 | 67.8 | 5.1 | 17.9 | 1.74 | 5.4 | 0.47 |
| N#Cc1ccc(Oc2nccc(-c3c(-c4ccc(F)cc4)ncn3C3CCNCC3)n2)cc1 | 6.42 | -1.55 | -0.03 |  |  |  |  |  |  |  |
| CN(C)c1ccc2c(c1)/C(=C/Nc1ccc(S(N)(=O)=O)cc1)C(=O)N2 | 2.21 | -1.98 | -1.04 | 1.18 | 2.39 | 1.4 | 0.72 | 6.36 | 1.98 | 2.6 |
| CCS(=O)(=O)c1ccc(OC)c(Nc2ncc(-c3cccc(-c4ccccc4F)c3)o2)c1 | 0.15 | 0.74 | 1.45 | 5.17 | 8.57 | 0.03 | 4.77 | 3.85 | -0.94 | -2.59 |
| O=C(Nc1n[nH]c2nc(-c3ccco3)ccc12)C1CC1 | 1.35 | 0.39 | 4.26 | 1.96 | 5.5 | 1.81 | 1.59 | 1.26 | 1.37 | 5.77 |
| COc1cccc(/C=N/Nc2ncnc3c2cnn3-c2cccc(OC)c2)c1 | 2.47 | -1.31 | -0.75 | 5.18 | 5.34 | 2.68 | 2.6 | 4 | 4.61 | 3.43 |
| CN(c1ccc(NC(=O)Nc2c(Cl)cccc2Cl)cc1)c1ccnc(Nc2cccc(CS(C)(=O)=O)c2)n1 | 4.66 | 0.97 | 2.4 | 2.39 | 3.34 | 1.5 | 4.6 | 1.53 | 1.46 | -0.44 |
| COc1cc(Nc2ncc(-c3ccccc3)o2)cc(OC)c1OC | 1.29 | -0.22 | 0.18 | -3.46 | -4.25 | 1.4 | 0.04 | -0.94 | -1.63 | -1.8 |
| O=C(Nc1ccc(Oc2ccc3[nH]c(NC(=O)c4ccccc4)nc3c2)cc1)Nc1cc(C(F)(F)F)ccc1F | 3.58 | 4.8 | 50.7 | 11.1 | 40 | 5.44 | 32.5 | 1.65 | 3.87 | -0.11 |
| O=C(NCC1CC1)c1ccc(-c2cccc(C(=O)NC3CC3)c2)cc1 | 0.8 | 1.6 | 1.04 | 1.13 | 13.9 | 2.37 | 7.97 | 1.41 | 3.97 | 4.08 |
| FC(F)(F)c1cccc(Nc2nccc(-c3cnn4nc(-c5ccccc5)ccc34)n2)c1 | 3 | -2.14 | 1.08 | 3.54 | 1.79 | 3.08 | 3.39 | 1.85 | 0.28 | 1.53 |
| CCC(=O)Nc1ccc(C)c(-c2ccc(C(=O)NCC3CC3)cc2)c1 | 1.57 | -1.41 | -1.57 | 20.1 | 62.9 | 6.54 | 36.8 | 3.68 | 3.22 | 2.95 |
| COc1cc(C)c(N(C)C(=O)CN(C)C)cc1Nc1nc(Nc2cccc(F)c2C(N)=O)c2cc[nH]c2n1 | 2.25 | 1.68 | 1.28 | -0.82 | 3.91 | 2.56 | 0.98 | 1 | 1.9 | 0.25 |
| O=C1Nc2ccccc2/C1=C/Nc1ccc(-n2cncn2)cc1 | 6.36 | -3.04 | -0.36 | 2.12 | 6.86 | 5.3 | 8.05 | 2.33 | 5.56 | 2.03 |
| c1ccc(-c2n[nH]cc2-c2ccnc(-c3ccc(OCCN4CCOCC4)cc3)c2)nc1 | -2.62 | 2.38 | 0.78 | 3.12 | 28.9 | -0.65 | 5.15 | 5.65 | -0.43 | 3.09 |
| COC(=O)Nc1nc2ccc(Sc3ccc(NC(=O)Nc4cc(C(F)(F)F)ccc4F)cc3)cc2[nH]1 | 1.55 | 0.07 | 8.97 | 5.88 | 39.3 | 3.62 | 34.3 | 1.98 | 2.44 | 0.78 |
| COc1ccc(-c2ccc3c(NC(=O)C4CC4)n[nH]c3n2)cc1 | 4.66 | -1.22 | 1.44 | 1.32 | 5.28 | 2.79 | 8.84 | -0.41 | 0.43 | 1.27 |
